High-throughput results deposited in PubChem by National Center for Advancing Translational Sciences (NCATS).
In the library only some 14% were active in any assay of this set; here they are far more common.
Shiga toxin inh – blocks Shiga toxin action in Vero cells; Vero cells, Shiga toxin protein synthesis inhibition reporter; inhibition, % at 38.7 µM; hit rate 9.2% among 290,000; in the data active means inhibition mostly above about 28%, no sharp cut-off; inactive means mostly below about 43%; further: 0% is about no effect
Giardia FBPA inh – inhibitors of Giardia lamblia fructose-1,6-bisphosphate aldolase | purified Giardia FBPA | A8B2U2 | Potency, µM (titrated, usually from 59.6 µM), for the others: at the top dose activity, negative = inhibition, actives largely listed as inhibitors | hit rate 0.71% among 290,000; further: potency means the concentration at half of the fitted maximal effect; on the % scale 0 is the no-effect control and ±100 the full control effect; nearly all actives have a fitted effect of over 55% in size
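Giardia FBPA (40 nM reagent) was preincubated 10 min at RT with compound (up to 57.5 uM final), then substrate plus GAPDH/TPI/NAD/arsenate coupling system with diaphorase/resazurin was added; resorufin fluorescence (525/598 nm) was read after 20 min.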
LmPK inh – LmPK (Leishmania mexicana) enzyme inhibition; Q27686; AID 1721; hit rate 0.37% among 290,000; purified LmPK, Kinase-Glo ATP luminescence, 1 h; Potency, µM (doses to about 57.5 µM), for the others: at the highest dose activity change, negative = inhibition, actives largely listed as inhibitors; further: potency means the concentration at half of the fitted maximal effect; on the % scale 0 is the no-effect control and ±100 the full control effect
Target sequence (Q27686 whole entry, looked up): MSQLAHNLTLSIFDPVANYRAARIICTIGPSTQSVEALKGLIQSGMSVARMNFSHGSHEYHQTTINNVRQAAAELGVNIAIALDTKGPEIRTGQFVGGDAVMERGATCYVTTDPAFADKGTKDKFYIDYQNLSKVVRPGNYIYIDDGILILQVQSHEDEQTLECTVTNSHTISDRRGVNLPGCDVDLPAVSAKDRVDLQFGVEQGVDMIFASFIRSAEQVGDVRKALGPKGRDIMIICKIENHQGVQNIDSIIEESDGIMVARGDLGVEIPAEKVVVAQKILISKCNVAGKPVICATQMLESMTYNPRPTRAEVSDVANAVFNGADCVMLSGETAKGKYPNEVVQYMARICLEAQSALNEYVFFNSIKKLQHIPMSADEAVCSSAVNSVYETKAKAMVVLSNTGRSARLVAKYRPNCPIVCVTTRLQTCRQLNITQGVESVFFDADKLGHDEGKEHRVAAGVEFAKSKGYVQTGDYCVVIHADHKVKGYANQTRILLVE
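Screened at intermediate enzyme activity to detect both inhibitors and activators: LmPK at 0.1 nM, with a 0.5 nM enzyme column as activation reference. PEP 0.5 mM, ADP 0.1 mM; ATP detected by luminescence after 1 h.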
Cycloheximide cs – counter-screen hit for Shiga toxin inhibitors, cycloheximide; cell reporter, cycloheximide protein synthesis inhibition counterscreen; max response, %; hit rate 12% among 300,000; in the data active means max response mostly above about 13%, no sharp cut-off; inactive means mostly below about 14%; further: read at 38.3 µM for the half of the compounds with a filed dose; 0% is about no effect
NS1 function inh – inhibitors of influenza NS1 protein function | Potency, µM (highest dose often 46.1 µM), without a hit: at the highest dose activity, positive = more growth | hit rate 0.4% among 270,000 | AID 2326; calls by dose curve; further: potency means the concentration at half of the fitted maximal effect; actives are rising curves; nearly all actives have a fitted effect of over 50% in size
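Compounds were scored for reversing the slow growth caused by influenza A NS1 in S. cerevisiae, measured by optical density at 600 nm. Assay medium contained 2% galactose at pH 6.0; NS1-free yeast of the same strain were the positive control.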
Numbers without * were called inactive; ? = inconclusive; · = no result shown; + = active, no number; [ ] = another dose, or the depositor's remark. Unless noted, the call rests on the fitted dose curve; in most records, active means well fitted curve in the direction sought with a large enough effect; inconclusive means small, poorly fitted or top-dose-only effect, or another doubt; inactive means no such curve, though single readings can be large; an effect the other way counts as inactive or inconclusive.

SMILES	Shiga toxin inh	Giardia FBPA inh	LmPK inh	Cycloheximide cs	NS1 function inh
Cc1ccc(C(=O)CCC(=O)O)cc1	-11.8	-1.4%	3.7%	-3.9	2.1%
COc1ccc(-c2nnc3n2N=C(c2ccc(OC)c(OC)c2)CS3)cc1	-4.4	4.2%	·	2.9	·
CCC(C)[C@H](NC(=O)C1CC(=O)N(c2ccc(OC)cc2)C1)C(=O)N1CCCCC1 (stereo not given in full)	28.7	-0.7%	-3.3%	-2.7	?
O=C(CNC(=O)c1ccco1)N/N=C/c1ccc(C(=O)O)cc1	-12.5	-16.8%	7.2%	5.9	13.0%
CCOc1cccc(OCCOc2ccccc2[N+](=O)[O-])c1	-18.3	-3.9%	-5.8%	3.6	-25.3%
CC(C)Cn1c(CCNC(=O)c2ccco2)nc2ccccc21	116.6	·	5.5%	31.4*	-10.0%
Cc1[nH]c2ccc(C(=O)NCc3ccccn3)cc2c1C	54.6*	-6.1%	4.6%	29.2*	-4.5%
O=C(c1cccc(Cl)c1)N(Cc1ccco1)C1CCS(=O)(=O)C1 (stereo not given)	5.2	8.5%	-4.2%	-4.1	-10.9%
COC(=O)N1C(=O)[C@@](c2ccc(OC)cc2)(C(C)C)N1C(=O)OC	19.1*	2.5%	-0.7%	15.5*	-39.5%
COc1ccccc1N1CCN(C2CCCN(C(=O)CCc3ccccn3)C2)CC1 (stereo not given)	-11.8	·	-6.0%	5.1	10.5%
C=CCNC(=O)C1CC2Cn3c(nc4cc5ccccc5cc43)C2N1C (stereo not given)	38.0*	5.8%	-0.2%	40.9*	?
COc1cccc(NC(=O)Nc2cnccn2)c1	62.3	-4.9%	-1.5%	20.0*	-6.0%
O=C(NCCCN1CCCC1=O)c1cc2nc(-c3ccco3)cc(C(F)(F)F)n2n1	-5.8	6.3%	-0.1%	-4.6	3.7%
CCOC(=O)c1csc(N/N=C2\CCCc3ccccc32)n1	33.2*	10.4%	-0.5%	11.6*	8.5%
Cc1nc2cc(NC(=O)NCc3ccc4c(c3)OCO4)ccc2o1	2.1	0.5%	11.0%	-1.0	4.5%
O=C(COC(=O)c1ccc(S(=O)(=O)NCc2ccco2)cc1)Nc1ccccc1OC(F)F	74.3*	-4.3%	-1.7%	66.6*	-1.0%
Cc1ccc(NC(=O)c2ccc([N+](=O)[O-])o2)cc1S(=O)(=O)N1CCOCC1	27.6	-17.2%	-0.8%	32.5	·
c1ccc(COc2ccc(OCCCn3cncn3)cc2)cc1	60.9*	1.8%	?	34.8*	-64.7%
Cc1cc(CNC(=O)Nc2ccc3c(c2)OCO3)nn1C	60.7*	-14.3%	-2.0%	26.9*	-3.1%
c1ccc(-c2nnc(C3CC(c4cccnc4)=NO3)o2)cc1 (stereo not given)	20.1	-0.6%	1.4%	14.9*	12.2%
N#Cc1cccc(-c2ccc3ncnc(NC4CCNCC4)c3c2)c1	·	0.3%	·	·	·
CSc1ccc(/C=C/C(=O)c2ccc(NC(C)=O)cc2)cc1	59.5*	2.4%	0.2%	32.9*	-12.1%
Cc1ccc(Nc2nc(Cl)c(C=O)s2)cc1Cl	24.8	-11.6%	-6.3%	23.5*	·
c1ccc(-n2nnc(-c3cccnc3)n2)cc1	43.8*	4.6%	-24.7%	41.3*	-7.1%
COc1ccc(C2=NS(=O)(=O)N(C)C(C(=O)N3CCOCC3)=C2)cc1OC	-3.6	6.8%	-3.5%	-3.6	5.2%
SMILES	Shiga toxin inh	Giardia FBPA inh	LmPK inh	Cycloheximide cs	NS1 function inh
CN(C)C=Nc1ccc2nc3c(cc2c1)[nH]c1ccccc13	73.8*	-18.7%	-4.9%	38.9*	-5.4%
CCOC(=O)Cc1csc(NC(=O)/C=C/c2ccc(Br)o2)n1	34.1	-3.5%	-0.7%	27.1	-41.5%
CS(=O)(=O)c1ccc2nc(NC(=O)c3ccc(Cn4cc(Br)cn4)o3)sc2c1	17.2	·	-0.4%	7.9	4.8%
Cc1ccc(N2CC(O)Cn3c2nc2c3c(=O)[nH]c(=O)n2C)cc1 (stereo not given)	0.2	-6.5%	-1.2%	3.4	3.4%
CSCC[C@H](NC(=O)[C@@H]1Cc2ccccc2CN1)C(=O)Nc1ccc2c(c1)OCO2	33.6	-23.7%	-2.5%	48.1*	4.8%
COC(=O)CSc1ncnc2c1sc1nc3c(cc12)COC(C)(C)C3	-3.0	-4.9%	2.3%	6.0	0.4%
CC1C2CCC3C4CC=C5CC(N(C)C)CC[C@@]5(C)C4CC[C@@]32CN1C (stereo not given in full)	·	2.7%	·	·	·
COc1ccc(S(=O)(=O)Nc2cc(SCC(=O)O)c(O)c3ccccc23)cc1	-8.5	7.94µM*	?	1.5	3.3%
Cc1ccc(-c2cn3cccnc3n2)cc1	71.4*	-14.3%	9.1%	27.8*	·
COc1ccc2nc(N3CCCCC3)c(C#N)cc2c1	124.0*	17.8µM*	-3.1%	64.1*	-17.5%
Cc1ccccc1N1CCN(S(=O)(=O)CC23CCC(CC2=O)C3(C)C)CC1 (stereo not given)	-8.2	-9.4%	2.3%	-1.6	11.7%
COc1cc(OC)cc(C(=O)N2CCCc3ccccc32)c1	85.2	3.7%	-0.1%	24.0*	-60.8%
Cc1ccc(C)c(-c2csc(N/N=C/c3ccco3)n2)c1	94.8*	-12.1%	-7.7%	16.5	·
Cc1nc(N)sc1-c1csc(Nc2ccc(Cl)cn2)n1	47.6*	?	1.5%	23.9*	-94.9%
O=C(c1ccccc1)c1cc2cc(Cl)ccc2[nH]1	39.7*	1.5%	-0.4%	32.2*	2.0%
Cc1ccc(OC2=NS(=O)(=O)c3ccccc32)cc1	20.8	3.2%	4.0%	-2.8	11.3%
Cc1ccc(-n2c(-c3ccncc3)nnc2-c2ccco2)cc1	-7.5	2.7%	-7.5%	-5.5	-4.6%
Cc1cc(O)c(-c2cc(C(=O)Nc3cccnc3)[nH]n2)cc1C	52.4*	4.7%	-5.4%	43.4*	-2.2%
Cc1ccc(NC(=O)c2oc3ccccc3c2C)nc1	88.2*	1.7%	-8.9%	63.3*	-3.1%
CCc1cccc2c(-c3ccccc3)c3c(nc12)OCC3	·	16.4%	·	·	·
O=C(Nc1cccc(Cl)c1)c1ccc2ncsc2c1	90.3*	2.6%	1.7%	43.9*	-83.5%
CC(C)C1=CC2=CCC3[C@@](C)(CCC[C@@]3(C)C(=O)O)C2CC1 (stereo not given in full)	·	0.8%	·	·	·
COc1cccc(C=Nc2ccc3c(c2)OCCO3)c1O	106.8*	?	?	74.7*	?
Cc1ccc(Cl)cc1N1CCN(CCCNC(=O)c2nnc(Cc3cccc(Cl)c3)o2)CC1	-2.8	·	·	-4.9	·
Cc1nn2c(-c3ccccc3)ccnc2c1-c1ccccc1	94.4*	-0.2%	2.7%	48.7*	-8.3%
CCC(NC(=O)c1[nH]c(C)c(C(C)=O)c1C)c1ccc(Br)cc1 (stereo not given)	9.8	1.5%	0.4%	-1.8	-21.5%
Oc1ccc(-c2csc(-c3cccnc3)n2)cc1O	61.1*	-14.3%	-14.6%	54.3*	-8.5%
COc1ccc(/C=N/NC(=O)c2cccc(Br)c2)cc1CN1CCOCC1	17.8	5.2%	-0.1%	18.9*	-1.2%
